Measured values taken from PubChem BioAssay (Tox21).
Several values for one entry are separate records, joined by “and”; a condition that tells them apart may be missing. Equal entries are not always repeated. Records with an inconclusive call do not appear. Where a call stands in place of a potency, no number is given. A structure can be active in one record and inactive in another. Activity calls are given as the source filed them. Unless noted, the call rests on the fitted dose curve; in most records, active means well fitted curve in the direction sought with a large enough effect in the repeat runs; inconclusive means weak or mixed curves; inactive means no such curve, though single readings can be large; an effect the other way counts as inactive or inconclusive.

Tests used:
[1] = qHTS assay to identify small molecule agonists of H2AX (AID 1224845; active means well fitted activation curve with a large enough effect in the signal ratio in the repeat runs, not every such curve was filed as active; the % refers to the signal ratio; further: potency means the concentration at half of the fitted maximal effect)
Procedure, shortened: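 Phospho-H2AX Ser139 measured by HTRF (ex 320 nm; em 665 and 620 nm) after 24 hr antibody incubation. Compounds, 15 concentrations, 0.76% DMSO, were applied to CHO-K1 cells for 3hr at 37C before lysis.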

[2] = qHTS assay to identify small molecule agonists of H2AX - cell viability counter screen (AID 1224847; calls by dose curve; further: nearly all actives have a fitted effect of over 30% in size; further: potency means the concentration at half of the fitted maximal effect)
Procedure, shortened: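 Wild-type CHO-K1 cells (10% FBS medium) were plated overnight at 37C, exposed to compounds at 15 concentrations for 3 hr at 37C (0.76% DMSO final), and viability was read as CellTiter-Glo luminescence after 30 min at room temperature.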

[3] = qHTS assay to identify small molecule antagonists of the estrogen related receptor (ERR) signaling pathway from Tox21 library (AID 1224848); further: nearly all actives have a fitted effect of over 50% in size; further: potency means the concentration at half of the fitted maximal effect
Procedure, shortened: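 Luciferase luminescence (ONE-Glo, 30 min room temperature) was the read-out. Cells of the NTP-supplied ERR line, 2,000 per well, were given 6 h at 37 C before compound addition in DMSO and 18 h exposure at 37 C.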

[4] = qHTS assay to identify small molecule agonists of the estrogen related receptor (ERR) signaling pathway from Tox21 library (AID 1224849; calls by dose curve; further: nearly all actives have a fitted effect of over 15% in size); conditions: ERR reporter cell line, ONE-Glo luciferase, 18 h; at 92.4 µM (top of the series) unless noted
Procedure, shortened: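 Luciferase activity in ERR pathway reporter cells served as the agonist readout; exposure lasted 18 h at 37 C, with ONE-Glo detection after 30 min at room temperature.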

[5] = qHTS RealTime-Glo MT Cell Viability Assay in HepG2 cells - 24 hour (AID 1224867); further: nearly all actives have a fitted effect of over 50% in size; further: potency means the concentration at half of the fitted maximal effect
Procedure, shortened: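 Real-time, nonlytic viability: 600 HepG2 cells/well mixed with NanoLuc enzyme plus prosubstrate; 5 h settle, compound (DMSO) added by pintool; luminescence monitored over 40 h at 37 C.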

[6] = A CellTox Green Cytotoxicity Assay to monitor cytotoxicity in HEK293 cells - 0 hour (AID 1224869); further: nearly all actives have a fitted effect of over 50% in size
Procedure, shortened: (§1)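 Real-time, in one plate: 600 HEK293 cells/well with dead-cell DNA dye, pinned compound after 5 h, 37 C incubation over 40 h; viable cells give no appreciable fluorescence.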

[7] = qHTS RealTime-Glo MT Cell Viability Assay in HepG2 cells - 40 hour (AID 1224870); further: nearly all actives have a fitted effect of over 50% in size; further: potency means the concentration at half of the fitted maximal effect
Procedure, shortened: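 Real-time viability: cells seeded at 600 per well together with NanoLuc and cell-permeant prosubstrate, compounds added after 5 h incubation. Luminescence tracked at 0, 8, 16, 24, 32 and 40 h of exposure.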

[8] = A CellTox Green Cytotoxicity Assay to monitor cytotoxicity in HEK293 cells - 40 hour (AID 1224871); further: nearly all actives have a fitted effect of over 45% in size; further: potency means the concentration at half of the fitted maximal effect
Procedure, shortened: as §1

[9] = qHTS RealTime-Glo MT Cell Viability Assay in HEK293 cells - 32 hour (AID 1224868); further: nearly all actives have a fitted effect of over 50% in size; further: potency means the concentration at half of the fitted maximal effect
Procedure, shortened: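 Cells + reagent dispensed (600 cells/well, HEK293) → 5 h at 37 C/5% CO2 → 23 nL compound in DMSO pinned → 40 h at 37 C → luminescence read at 0, 8, 16, 24, 32, 40 h.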

[10] = qHTS assay to identify small molecule agonists of the hypoxia (HIF-1) signaling pathway (AID 1224846; active means well fitted activation curve with a large enough effect in the signal ratio in the repeat runs, not every such curve was filed as active; the % refers to the signal ratio)
Procedure, shortened: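 ME-180 HRE-bla reporter cells; compounds in DMSO, 17 h at 37C; read-out beta-lactamase via CCF4-AM FRET.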

SMILES | Potency [1] | Potency [2] | Potency [3] | activity change, positive = activation [4] | Potency [5] | Potency [6] | Potency [7] | Potency [8] | Potency [9] | cytotoxicity [6] | outcome [10]
O=C(CCl)Nc1ccccc1 | 80 µM (active) | inactive | 19.3 µM (active) | -72.1% (inactive) | inactive | inactive | inactive | – | – | – | –
CC(=O)C(Cl)(Cl)Cl | inactive | 30.8 µM (active) | 5.9 µM (active) | -67.8% (inactive) | inactive | inactive | inactive | inactive | – | – | –
[Cl][Sn]([c]1ccccc1)([c]1ccccc1)[c]1ccccc1 | 0.677 µM (active) | 1.52 µM (active) | 0.58 µM (active) | – | 2.61 µM (active) | – | – | 1.65 µM (active) | 0.262 µM (active) | -13.5% [at 15.8 µM] (inactive) | –
COC12CC[C@@]3(C[C@@H]1C(C)(O)C(C)(C)C)[C@H]1Cc4ccc(O)c5c4[C@@]3(CCN1CC1CC1)[C@H]2O5 (stereo not given in full) | 56.3 µM (active) | 28.2 µM (active) | 27.1 µM (active) | -68% (inactive) | 43.4 µM (active) | inactive | 48.6 µM (active) | 24.4 µM (active) | 24.4 µM (active) | – | –
CC(C)CBr | inactive | inactive | inactive | 2.25% (inactive) | inactive | inactive | inactive | inactive | inactive | – | –
N#Cc1ccccc1Cl | inactive | inactive | inactive | – | – | inactive | – | inactive | inactive | – | –
C=COCCCl | inactive | inactive | inactive | – | inactive | inactive | inactive | inactive | inactive | – | –
Clc1ccc(C(c2ccc(Cl)cc2)C(Cl)(Cl)Cl)cc1 | 0.161 µM (active) | 101 µM (active) and 89.8 µM (active) | 54.9 µM (active) and 61.1 µM (active) | – | inactive | inactive | inactive | 55.3 µM (active) and inactive | 39.2 µM (active) | – | –
CC1(C)CN=C(NN=C(/C=C/c2ccc(C(F)(F)F)cc2)/C=C/c2ccc(C(F)(F)F)cc2)NC1 | inactive | 25.3 µM (active) | 13.7 µM (active) | -76.2% (inactive) | 17.4 µM (active) | inactive | 15.5 µM (active) | 49 µM (active) | 38.9 µM (active) | – | –
N#C/C=C/c1ccccc1 | inactive | – | – | – | – | inactive | inactive | inactive | inactive | – | inactive
CCCCN(CCCC)C(=S)[S-].CCCCN(CCCC)C(=S)[S-].[Zn+2] | inactive | 80 µM (active) | 12.2 µM (active) | -74.5% (inactive) | 34.7 µM (active) | inactive | 24.5 µM (active) | 15.5 µM (active) | 11 µM (active) | – | –
CC(c1ccc(O)cc1)c1ccc(O)cc1 | inactive and 56.6 µM (active) | inactive | inactive | -56.9% (inactive) and -6.34% (inactive) | inactive | inactive | inactive | inactive | 45.9 µM (active) | – | –
N#CCCO | inactive | – | – | – | – | inactive | – | inactive | inactive | – | inactive
CCC[CH2][Sn]([CH2]CCC)([CH2]CCC)[O]C(=O)c1ccccc1 | 0.505 µM (active) | 0.713 µM (active) | 0.486 µM (active) | -78% (inactive) | 0.49 µM (active) | inactive | 0.389 µM (active) | 0.692 µM (active) | 0.389 µM (active) | – | –
CCOCCOC(C)=O | inactive | inactive | inactive | – | inactive | inactive | inactive | inactive | inactive | – | –
CCCCCCCCCCCCCN1CC(C)OC(C)C1 (stereo not given) | inactive | – | – | – | – | inactive | inactive | inactive | inactive | – | inactive
CCCN(CCC)c1c([N+](=O)[O-])cc(S(N)(=O)=O)cc1[N+](=O)[O-] | 101 µM (active) | 89.8 µM (active) | 48.6 µM (active) | -56.8% (inactive) | 43.6 µM (active) | inactive | – | 39.7 µM (active) | 18.5 µM (active) | – | –
O=c1ssc(Cl)c1Cl | inactive | 89.8 µM (active) | – | -17.9% (inactive) | 21.9 µM (active) | inactive | 21.9 µM (active) | 21.9 µM (active) | 15.5 µM (active) | – | –
CCCCCCCCCCCCCCC(Br)C(=O)O (stereo not given) | inactive | inactive | – | – | inactive | inactive | inactive | inactive | inactive | – | –
C[C@H]1CC[C@@H]2[C@@H](C)[C@H]3[C@H](C[C@H]4[C@@H]5CC=C6CC(O[C@@H]7O[C@H](CO)[C@H](O)[C@H](O[C@@H]8O[C@H](CO)[C@@H](O)[C@H](O)[C@H]8O)[C@H]7O[C@H]7O[C@@H](C)[C@H](O)[C@@H](O)[C@H]7O)CC[C@]6(C)[C@H]5CC[C@]34C)N2C1 (stereo not given in full) | inactive | 32.9 µM (active) | – | -50.4% (inactive) | 50.6 µM (active) | inactive | 56.7 µM (active) | 7.14 µM (active) | 14.3 µM (active) | – | –
CC(C)[C@H](C(=O)O[C@H](C#N)c1cccc(Oc2ccccc2)c1)c1ccc(Cl)cc1 | inactive | inactive | – | – | inactive | inactive | inactive | inactive | – | – | –
N#CCCC(Br)(C#N)CBr (stereo not given) | 35.7 µM (active) | 127 µM (active) | – | -45.2% (inactive) | 38.9 µM (active) | inactive | 38.9 µM (active) | 49 µM (active) | 21.9 µM (active) | – | –
Cn1cc(C2=C(c3cn(C4CCN(Cc5ccccn5)CC4)c4ccccc34)C(=O)NC2=O)c2ccccc21 | inactive | inactive | – | -11.8% [at 42.5 µM] (inactive) | – | inactive | – | inactive | – | – | –
c1ccc2c(c1)[nH]c1cnccc12 | inactive | inactive | – | – | inactive | inactive | inactive | inactive | inactive | – | –
